In PubChem BioAssay AID1159580 (chemical genetic matrix, 2015):
“And” between values parts separate entries of the source, which are not always exact repeats. Equal entries are not always repeated. About 2,000 (36%) of roughly 5,500 compounds were called active. Inconclusive results (about 18%) are left out. Rule as the data show it: active = normalized growth mostly below about 0.91 (no sharp cut-off); inconclusive = no clear call, values can overlap the other calls; inactive = mostly above about 0.92. The list shows a part of the results.

Assay: chemical genetic growth profiling, strain panel (AID 1159580);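 also: tested at 20 µM; growth read once vehicle control cultures reached saturation at 30 °C; 1 = growth at the plate median or of vehicle wells; lower values mean less growth of the strain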
Settings: S. cerevisiae deletion strains, growth OD

Measured: normalized growth

C[N+](C)(C)CC(=O)[O-]
inactive: locus YAL013W, strain DEP1, hits give low values 0.992 | locus YAL021C, strain ccr4, hits give low values 0.993 | locus YAL026C, strain drs2, hits give low values 0.983 | locus YAL030W, strain snc1, hits give low values 1 | locus YBL061C, strain skt5, hits give low values 0.978 | locus YBR009C, strain hhf1, hits give low values 1 | locus YBR021W, strain FUR4, hits give low values 1.16 | locus YBR023C, strain chs3, hits give low values 0.998 | locus YBR171W, strain sec66, hits give low values 0.981 | locus YBR229C, strain ROT2, hits give low values 0.993 | locus YBR231C, strain swc5, hits give low values 0.969 | locus YBR279W, strain paf1, hits give low values 0.997 | locus YCL011C, strain gbp2, hits give low values 0.982 | locus YCL016C, strain dcc1, hits give low values 1 | locus YCL029C, strain bik1, hits give low values 0.982 | locus YCL061C, strain MRC1, hits give low values 0.972 | locus YCL069W, strain vba3, hits give low values 0.997 | locus YCR088W, strain abp1, hits give low values 0.996 | locus YDL005C, strain med2, hits give low values 0.959 | locus YDL035C, strain GPR1, hits give low values 0.994 | locus YDL040C, strain nat1, hits give low values 0.988 | locus YDL074C, strain BRE1, hits give low values 0.949 | locus YDL101C, strain DUN1, hits give low values 0.998 | locus YDL134C, strain PPH21, hits give low values 1.01 | locus YDL185W, strain tfp1, hits give low values 0.95 | locus YDL192W, strain arf1, hits give low values 0.985 | locus YDR001C, strain nth1, hits give low values 0.957 | locus YDR069C, strain doa4, hits give low values 0.955 | locus YDR101C, strain arx1, hits give low values 0.969 | locus YDR137W, strain rgp1, hits give low values 1.02 | locus YDR150W, strain NUM1, hits give low values 0.981 | locus YDR159W, strain sac3, hits give low values 0.978 | locus YDR162C, strain NBP2, hits give low values 0.996 | locus YDR195W, strain ref2 0.974 | locus YDR297W, strain sur2, hits give low values 0.994 | locus YDR318W, strain mcm21, hits give low values 0.992 | locus YDR334W, strain swr1, hits give low values 0.939 | locus YDR335W, strain msn5, hits give low values 0.964 | locus YDR388W, hits give low values 0.997 | locus YDR392W, strain spt3, hits give low values 1 | locus YDR502C, strain sam2, hits give low values 0.986 | locus YEL003W, strain gim4, hits give low values 0.99 | locus YEL037C, strain rad23, hits give low values 0.989 | locus YEL061C, strain CIN8 (second series), hits give low values 0.992 | locus YEL061C, strain CIN8, hits give low values 0.996 | locus YER015W, strain faa2, hits give low values 0.993 | locus YER016W, strain bim1, hits give low values 1.02 | locus YER110C, hits give low values 0.985 | locus YER111C, strain swi4, hits give low values 0.992 | locus YER155C, strain BEM2 (second series), hits give low values 0.987 | locus YER155C, strain BEM2, hits give low values 0.996 | locus YER167W, strain BCK2, hits give low values 0.993 | locus YFR010W, strain ubp6, hits give low values 0.958 | locus YGL078C, strain dbp3, hits give low values 0.998 | locus YGL086W, strain mad1, hits give low values 1.01 | locus YGL167C, strain pmr1, hits give low values 0.978 | locus YGL173C, strain kem1, hits give low values 1 | locus YGL227W, strain vid30, hits give low values 0.968 | locus YGL240W, strain doc1, hits give low values 0.981 | locus YGL248W, strain PDE1, hits give low values 0.989 | locus YGL253W, strain hxk2, hits give low values 0.962 | locus YGR078C, strain PAC10, hits give low values 0.955 | locus YGR135W, strain pre9, hits give low values 0.984 | locus YGR229C, strain SMI1, hits give low values 0.979 | locus YGR252W, strain gcn5, hits give low values 1.19 | locus YHR013C, strain ard1, hits give low values 0.992 | locus YHR027C, strain rpn1, hits give low values 0.983 | locus YHR030C, strain SLT2, hits give low values 0.993 and 0.982 | locus YHR079C, strain IRE1 (second series), hits give low values 0.982 | locus YHR079C, strain IRE1, hits give low values 0.989 | locus YHR094C, strain hxt1, hits give low values 0.973 | locus YHR129C, strain ARP1, hits give low values 0.994 | locus YHR142W, strain chs7, hits give low values 0.963 | locus YHR200W, strain rpn10, hits give low values 0.978 | locus YIL066C, strain RNR3, hits give low values 0.983 | locus YIL073C, strain SPO22, hits give low values 0.94 | locus YIL125W, strain kgd1, hits give low values 0.988 | locus YIR030C, strain dcg1, hits give low values 0.994 | locus YJL092W, strain hpr5, hits give low values 0.989 | locus YJL095W, strain BCK1 (second series), hits give low values 0.979 | locus YJL095W, strain BCK1, hits give low values 0.987 and 0.995 | locus YJL115W, strain asf1, hits give low values 0.966 | locus YJL129C, strain trk1, hits give low values 0.958 | locus YJL134W, strain LCB3, hits give low values 1 | locus YJL154C, strain vps35, hits give low values 0.963 | locus YJL164C, strain tpk1, hits give low values 1.01 | locus YJL166W, strain qcr8, hits give low values 0.978 | locus YJL168C, strain set2, hits give low values 0.992 | locus YJL187C, strain SWE1 (second series), hits give low values 0.988 | locus YJL187C, strain SWE1, hits give low values 0.964 | locus YJR043C, strain POL32, hits give low values 0.998 | locus YJR066W, strain TOR1, hits give low values 0.948
